From article PMC5540273 (PLoS ONE, 2017)

How the values were obtained:
Conditions in all cases: concentration: 1 μM, replicates: in singlicate; n = 1
[1] = test system: DAPK2
[2] = test system: DAPK3
[3] = test system: T1, DCAMKL1
T1 construct: gene DCLK1

[4] = test system: T2, DCAMKL2
T2 construct: gene DCLK2

[5] = test system: T3, DCAMKL3
T3 construct: gene DCLK3

[6] = test system: DDR1
[7] = test system: DDR2
[8] = test system: T4, DLK
T4 construct: gene MAP3K12

[9] = test system: T5, DMPK2
T5 construct: gene CDC42BPG

[10] = test system: DMPK
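Note: KINOMEscan kinase panel screen.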

Row | SMILES | %Inh [1] | %Inh [2] | %Inh [3] | %Inh [4] | %Inh [5] | %Inh [6] | %Inh [7] | %Inh [8] | %Inh [9] | %Inh [10]
1 | COc1cc2ncnc(Nc3ccc4nc(-c5ccccc5)[nH]c4c3)c2cc1OC.Cl [GW282450] | 15% | 13% | 8% | 0% | 0% | 0% | 0% | 7% | 0% | 0%
2 | CC(C)(C)c1ccc(C(=O)Nc2cn3cc(-c4cccnc4)ccc3n2)cc1 | 13% | 8% | 45% | 12% | 25% | 24% | 0% | 0% | 17% | 5%
3 | Cc1cccc(-c2nc(Nc3ccncc3)c3ccccc3n2)n1 [GW855857] | 7% | 17% | 14% | 0% | 21% | 30% | 45% | 0% | 76% | 2%
4 | Cc1cccc(-c2cc(Nc3ccncc3)c3ccccc3n2)n1 [GSK223675] | 0% | 9% | 3% | 0% | 1% | 9% | 0% | 0% | 7% | 0%
5 | Cc1ccc(NC(=O)Nc2cc(C(C)(C)C)nn2-c2ccccc2)cc1 [GSK1014915] | 0% | 18% | 2% | 25% | 5% | 90.7% | 88% | 18% | 0% | 3%
6 | Cl.NC(=O)c1cccc(Nc2nccc(Nc3ccc(Oc4cccc(Cl)c4)c(Cl)c3)n2)c1 [GW659008] | 0% | 22% | 0% | 13% | 0% | 1% | 0% | 24% | 55% | 0%
7 | Nc1ncnc2[nH]c(-c3ccccc3)nc12 [AH5015] | 0% | 27% | 11% | 0% | 13% | 0% | 13% | 21% | 0% | 0%
8 | COC(=O)c1c(-c2ccccc2)c2cc(C(=O)O)ccc2c(=O)n1Cc1ccccc1 | 0% | 0% | 5% | 4% | 26% | 92.6% | 63% | 0% | 0% | 12%
9 | Cc1ccc(C(=O)Nc2ccc(Nc3ccnc4cc(-c5ccccn5)ccc34)cc2O)cc1.Cl [GW440146] | 0% | 13% | 0% | 0% | 16% | 12% | 10% | 47% | 0% | 0%
10 | COc1ccccc1CNC(=O)c1cc(C(=O)c2ccccc2C)c[nH]1 [GSK364507] | 0% | 17% | 16% | 16% | 4% | 11% | 0% | 15% | 5% | 0%
11 | COc1cc2nccc(Nc3ccc(NC(=O)c4ccc(C)cc4)c(O)c3)c2cc1OC.Cl [GW440132] | 8% | 19% | 8% | 7% | 16% | 0% | 5% | 6% | 0% | 0%
12 | CS(=O)(=O)c1ccc(-c2c(-c3ncn[nH]3)sc(N3CCOCC3)c2C#N)cc1 | 0% | 0% | 19% | 23% | 19% | 0% | 18% | 53% | 15% | 0%
13 | Clc1cc(Cl)cc(Nc2ccnc(Nc3cc(Cl)cc(Cl)c3)n2)c1 [GSK175726] | 19% | 23% | 0% | 0% | 0% | 6% | 24% | 11% | 18% | 0%
14 | COc1ccc(Nc2nccc(-c3cccc(NC(=O)c4cc5cc(F)ccc5[nH]4)c3)n2)cc1 [GSK1229782] | 11% | 6% | 4% | 0% | 4% | 0% | 39% | 37% | 13% | 25%
15 | Fc1cccc(COc2nnc(-c3ccc4c(c3)CCO4)o2)c1 | 0% | 0% | 9% | 0% | 0% | 0% | 12% | 0% | 0% | 0%
16 | Cc1cc(N2Cc3ccccc3C2)nc(Nc2ccc(S(=O)(=O)N3CCOCC3)cc2)n1.Cl [GSK1669917] | 5% | 100% | 21% | 0% | 0% | 0% | 9% | 2% | 1% | 0%
17 | Cc1ccc(NC(=O)Nc2cccc(Cl)c2)cc1-c1ccc(C(=O)Nc2ccncc2)cc1 [GSK1398468] | 0% | 22% | 17% | 0% | 0% | 99.7% | 72% | 25% | 8% | 0%
18 | O=C(Nc1n[nH]c2nc(-c3nccs3)c(Br)cc12)C1CC1 [SB-742251] | 0% | 6% | 4% | 0% | 0% | 0% | 26% | 34% | 0% | 0%
